Assay outcomes: PubChem, National Center for Advancing Translational Sciences (NCATS)
Tb PYK inh – T. brucei pyruvate kinase inhibition. TbPYK enzyme, Kinase-Glo Plus ATP luminescence, 45 min. Potency, µM (series often up to 76.8 µM), for inactives: at the highest dose activity, negative = inhibition, usual class: inhibitors. actives 0.12% (n = 410,000). AID 624173; note: potency is the fitted concentration of half-maximal effect; % is set by controls: 0 for no effect and ±100 for the full control effect; nearly all actives have a fitted effect of over 50% in size
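TbPYK + substrate in 50 mM TEA pH 7.2, 100 mM KCl, 10 mM MgCl2, 0.05% BSA, 0.01% Tween-20; cpd pinned; ADP 130 uM final; 45 min RT; Kinase-Glo Plus 10 min; luminescence endpoint.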
SARS PLP yeast – blocks SARS-CoV papain-like protease in a yeast assay | S. cerevisiae expressing SARS-CoV PLpro, growth rescue | actives 0.19% (n = 330,000) | Potency, µM (top dose mostly 32.9 µM), for the others: top-dose activity, positive = growth rescue, actives largely listed as activators; calls by dose curve; note: potency is the fitted concentration of half-maximal effect; 0% is about no effect; nearly all actives have a fitted effect of over 55% in size
NS1 function inh – inhibitors of influenza NS1 protein function | actives 0.4% (n = 270,000) | Potency, µM (series often up to 46.1 µM), for the others: at the highest dose activity, positive = more growth; calls by dose curve; note: potency is the fitted concentration of half-maximal effect; actives are rising curves; nearly all actives have a fitted effect of over 50% in size
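S. cerevisiae expressing influenza A NS1, grown in glucose, washed, then diluted 1:100 into pH 6.0 -URA galactose medium with 23 nl compound. Growth recovery read as OD600; NS1-free strain serves as control.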
LmPK inhibitor – inhibitors of Leishmania mexicana pyruvate kinase. Q27686. purified LmPK, Kinase-Glo ATP luminescence, 1 h. Potency, µM (top dose mostly 57.5 µM), for inactives: top-dose activity change, negative = inhibition, actives largely listed as inhibitors. actives 0.37% (n = 290,000). AID 1721; note: potency is the fitted concentration of half-maximal effect; % is set by controls: 0 for no effect and ±100 for the full control effect
Target sequence (Q27686 whole entry, looked up): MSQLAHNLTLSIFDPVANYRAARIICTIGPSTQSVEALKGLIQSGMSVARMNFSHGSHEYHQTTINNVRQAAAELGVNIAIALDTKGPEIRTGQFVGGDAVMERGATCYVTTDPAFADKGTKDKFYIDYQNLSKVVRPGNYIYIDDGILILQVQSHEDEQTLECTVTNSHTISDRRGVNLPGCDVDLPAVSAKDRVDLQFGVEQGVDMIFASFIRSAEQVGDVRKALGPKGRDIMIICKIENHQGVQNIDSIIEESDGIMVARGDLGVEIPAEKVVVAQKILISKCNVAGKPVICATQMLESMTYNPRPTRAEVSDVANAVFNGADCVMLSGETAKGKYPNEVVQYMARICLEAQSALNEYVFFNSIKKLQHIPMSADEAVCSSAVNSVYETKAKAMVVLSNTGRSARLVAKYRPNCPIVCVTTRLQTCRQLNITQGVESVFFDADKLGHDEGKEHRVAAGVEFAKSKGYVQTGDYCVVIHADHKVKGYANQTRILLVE
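Purified LmPK (0.1 nM) with 0.5 mM PEP and 0.1 mM ADP in imidazole buffer pH 7.2 with MgCl2/KCl, 1 h at room temperature. ATP formed was read by luciferase luminescence and normalized to no-enzyme and uninhibited controls.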
CHX counter – counter-screen hit for Shiga toxin inhibitors, cycloheximide; cell reporter, cycloheximide protein synthesis inhibition counterscreen; max response, %; actives 12% (n = 300,000); AID 2314; in the data active = max response mostly above about 13%, no sharp cut-off; inactive = mostly below about 14%; note: read at 38.3 µM for the half of the compounds with a filed dose; 0% is about no effect
Shiga toxin inh – blocks Shiga toxin action in Vero cells; inhibition, % at 38.7 µM; actives 9.2% (n = 290,000); AID 2315; Vero cells, Shiga toxin protein synthesis inhibition reporter; in the data active = inhibition mostly above about 28%, no sharp cut-off; inactive = mostly below about 43%; note: 0% is about no effect
* = called active by the depositor; [ ] = another dose, or the depositor's remark. The entries come from a sample that favours hits as a whole. Unless noted, calls come from the whole dose curve; as a rule, active = well fitted curve in the direction sought with a large enough effect; inconclusive = small, poorly fitted or top-dose-only effect, or another doubt; inactive = no such curve, though single readings can be large; an effect the other way counts as inactive or inconclusive.

Screening Cc1cc(=O)[nH]c(Nc2ccc(N(C)C)cc2)n1 returned Tb PYK inh 3%, SARS PLP yeast -4%, NS1 function inh 8%, LmPK inhibitor -3%, CHX counter 1 and Shiga toxin inh -1.
For Cc1nn(C)cc1S(=O)(=O)N1CCN(c2ccccc2F)CC1 the results were Tb PYK inh -4%, SARS PLP yeast 0%, NS1 function inh 5%, LmPK inhibitor -1%, CHX counter -3 and Shiga toxin inh -4.
For CCN(CC)c1ccc(/C=N/N2CCN(c3ccccc3OC)CC2)cc1 the results were Tb PYK inh 9%, SARS PLP yeast -3%, NS1 function inh 21%, LmPK inhibitor -4%, CHX counter 3 and Shiga toxin inh 25.
Screening COc1ccc(Br)cc1CNC(=O)Nc1cccs1 returned Tb PYK inh -15%, SARS PLP yeast -5%, NS1 function inh -5%, LmPK inhibitor 4%, CHX counter -1 and Shiga toxin inh -4.
Screening COc1ccc(NC(=O)CCC(=O)c2cccs2)cc1S(=O)(=O)Nc1ccccc1Cl returned Tb PYK inh -10%, SARS PLP yeast 20%, NS1 function inh inconclusive, LmPK inhibitor 3%, CHX counter 12 and Shiga toxin inh 47*.
Screening Nc1cc(N)nc(SCC(=O)c2ccccc2)n1 returned Tb PYK inh 3%, SARS PLP yeast 1%, NS1 function inh 10%, LmPK inhibitor -4%, CHX counter 40* and Shiga toxin inh 12.
Screening COCC(=O)Nc1c(C(=O)Nc2ccc3c(c2)OCCO3)oc2ccccc12 returned Tb PYK inh 4%, SARS PLP yeast 1%, LmPK inhibitor 16%, CHX counter 36* and Shiga toxin inh 93*.
Screening COCCn1c(C)cc(C(=O)CSc2nc3ccccc3c(=O)[nH]2)c1C returned Tb PYK inh -4%, SARS PLP yeast 8%, NS1 function inh 6%, LmPK inhibitor -6%, CHX counter 53* and Shiga toxin inh 92*.
Screening CCOC(=O)N1CCN(Cc2nc3cc(NC(=O)c4cccs4)ccc3n2C)CC1 returned Tb PYK inh -6%, SARS PLP yeast -2%, NS1 function inh -34%, LmPK inhibitor -1%, CHX counter 5 and Shiga toxin inh -5.
Fc1cccc(CSc2ncnc3c2ncn3[C@H]2CCCS2)c1 was read as NS1 function inh -16%.
For CCc1ccc(N2CC(C(=O)Nc3ccc(S(=O)(=O)N4CCOCC4)cc3)CC2=O)cc1 (configuration not stated) the results were Tb PYK inh 0% and SARS PLP yeast 0%.
Screening O=C(NCCCc1ccccn1)C1CCC(=O)N(Cc2cccc(F)c2)C1 (configuration not stated) returned Tb PYK inh 0%, SARS PLP yeast 0%, NS1 function inh 3%, LmPK inhibitor -10%, CHX counter -11 and Shiga toxin inh -4.
For O=C(OCC(=O)c1ccc[nH]1)c1ccccc1 the results were Tb PYK inh -2%, SARS PLP yeast -1%, LmPK inhibitor -2%[11.5 µM], CHX counter 47* and Shiga toxin inh 118*.
Screening COc1ccccc1N1CCN(/N=C/c2cccc(Cl)c2)CC1 returned Tb PYK inh 1%, SARS PLP yeast 7%, NS1 function inh -13%, LmPK inhibitor 6%, CHX counter 38* and Shiga toxin inh 151*.
CCOC(=O)N1CCC(=NNC(=O)c2ccccc2F)CC1 was read as Tb PYK inh inconclusive, SARS PLP yeast 4%, NS1 function inh -3%, LmPK inhibitor -3%, CHX counter 49* and Shiga toxin inh 25*.
`N#Cc1ccccc1NC(=O)C1CC(=O)N(c2ccc3c4c(cccc24)CC3)C1` (configuration not stated) gave Tb PYK inh 0%, SARS PLP yeast 4%, NS1 function inh -6%, LmPK inhibitor -2%, CHX counter -2 and Shiga toxin inh -9.
CCN1C(=O)[C@H]2[C@@H](c3ccc(-c4cccc(Cl)c4)cc3)N[C@@](C)(C(=O)OC)[C@H]2C1=O was read as Tb PYK inh -4% and SARS PLP yeast 1%.
COc1ccc2o/c(=N/NC(=O)c3cccs3)c(C(N)=O)cc2c1 was read as Tb PYK inh 2%, SARS PLP yeast 2%, LmPK inhibitor 2%, CHX counter 36* and Shiga toxin inh 71*.
CC(C)C(=O)Nc1ccc(C(=O)NNC(=O)CCc2ccccc2)cc1 was read as Tb PYK inh -11%, SARS PLP yeast 6%, NS1 function inh 4%, LmPK inhibitor 3%, CHX counter -2 and Shiga toxin inh -6.
Screening COc1cccc2c1O/C(=N\O)C(C(=O)Nc1cccc(Br)c1)C2 (configuration not stated) returned Tb PYK inh 6%, SARS PLP yeast 0%, NS1 function inh 2%, LmPK inhibitor 0%, CHX counter 33* and Shiga toxin inh 80*.
Screening O=c1cc(-c2ccccc2Cl)oc2c(Br)ccc(O)c12 returned Tb PYK inh -6%, SARS PLP yeast -1%, NS1 function inh 11%, LmPK inhibitor 3%, CHX counter 31* and Shiga toxin inh 78*.
For COc1ccc(C(=O)NC2CCCCC2)cc1S(=O)(=O)N1CCOCC1 the results were Tb PYK inh 9%, SARS PLP yeast 3%, NS1 function inh -8%, LmPK inhibitor 0%, CHX counter -6 and Shiga toxin inh -14.
Screening O=C(O)c1cnn(-c2nc(-c3ccc(Cl)c(Cl)c3)cs2)c1C(F)(F)F returned Tb PYK inh -7%, SARS PLP yeast -8%, NS1 function inh -100%, LmPK inhibitor 0%, CHX counter 19* and Shiga toxin inh 35.
`Cc1ccc(C(C)C)c(OCc2n[nH]c(=S)o2)c1` gave Tb PYK inh -33%, SARS PLP yeast 0%, NS1 function inh -1%, LmPK inhibitor 2%, CHX counter -6 and Shiga toxin inh 2.
`CC(C)=CCN1CCN(Cc2cnc(N3CCCC3)s2)CC1CCO` (configuration not stated) gave Tb PYK inh 1%, SARS PLP yeast 0%, NS1 function inh 4%, LmPK inhibitor -13%, CHX counter -2 and Shiga toxin inh -12.
For Cc1cc2c(s1)c1cnn(Cc3ccc(-c4ccccc4)cc3)c(=O)c1n2C the results were CHX counter -3 and Shiga toxin inh -7.
CC(C)(C)c1ccc(COc2ccsc2C(=O)O)cc1 was read as Tb PYK inh 2%, SARS PLP yeast 0%, LmPK inhibitor 3%, CHX counter 21* and Shiga toxin inh 35*.
`[O-]/C(=C(\C(=S)Nc1cccc2ccccc12)[n+]1ccccc1)c1cccs1` gave Tb PYK inh 3%, SARS PLP yeast -1%, NS1 function inh 13%, LmPK inhibitor 0%, CHX counter 19* and Shiga toxin inh 32.
Screening Fc1cc(NCc2ccccc2)nc(NCc2ccccc2)n1 returned Tb PYK inh 3%, SARS PLP yeast -4%, NS1 function inh -2%, LmPK inhibitor -2%, CHX counter 53* and Shiga toxin inh 60*.
COc1cccc(OCc2nc3ccccc3n2CCOc2cccc(C)c2)c1 was read as Tb PYK inh 4%.
Screening CCOc1ccc(C(=O)NCC(c2ccco2)S(=O)(=O)c2cccs2)cc1 (configuration not stated) returned Tb PYK inh -1%.
